Inconclusive results are not listed. The source made the active and inactive calls. Calls come from the whole dose curve; as a rule, active = well fitted inhibition curve with a large enough effect; inconclusive = small, poorly fitted or top-dose-only effect; inactive = flat fitted curve, though single readings scatter.
These compounds were tested against Voltage-gated inwardly rectifying potassium channel KCNH2 (Homo sapiens) (UniProt Q12809) (assay: qHTS Assay for Small Molecule Inhibitors of the Human hERG Channel Activity (AID 588834;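 note: lower thallium flux fluorescence means stronger hERG block; nearly all actives have a fitted effect of over 50% in size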; for activity change, negative = inhibition: top concentration of the series differs between compounds)). Conditions: U2OS BacMam hERG, FluxOR thallium flux fluorescence; series mostly up to 46.1 µM; activity change, negative = inhibition: at the top concentration.
Voltage-gated inwardly rectifying potassium channel KCNH2 (Homo sapiens), sequence (Q12809 whole entry, looked up): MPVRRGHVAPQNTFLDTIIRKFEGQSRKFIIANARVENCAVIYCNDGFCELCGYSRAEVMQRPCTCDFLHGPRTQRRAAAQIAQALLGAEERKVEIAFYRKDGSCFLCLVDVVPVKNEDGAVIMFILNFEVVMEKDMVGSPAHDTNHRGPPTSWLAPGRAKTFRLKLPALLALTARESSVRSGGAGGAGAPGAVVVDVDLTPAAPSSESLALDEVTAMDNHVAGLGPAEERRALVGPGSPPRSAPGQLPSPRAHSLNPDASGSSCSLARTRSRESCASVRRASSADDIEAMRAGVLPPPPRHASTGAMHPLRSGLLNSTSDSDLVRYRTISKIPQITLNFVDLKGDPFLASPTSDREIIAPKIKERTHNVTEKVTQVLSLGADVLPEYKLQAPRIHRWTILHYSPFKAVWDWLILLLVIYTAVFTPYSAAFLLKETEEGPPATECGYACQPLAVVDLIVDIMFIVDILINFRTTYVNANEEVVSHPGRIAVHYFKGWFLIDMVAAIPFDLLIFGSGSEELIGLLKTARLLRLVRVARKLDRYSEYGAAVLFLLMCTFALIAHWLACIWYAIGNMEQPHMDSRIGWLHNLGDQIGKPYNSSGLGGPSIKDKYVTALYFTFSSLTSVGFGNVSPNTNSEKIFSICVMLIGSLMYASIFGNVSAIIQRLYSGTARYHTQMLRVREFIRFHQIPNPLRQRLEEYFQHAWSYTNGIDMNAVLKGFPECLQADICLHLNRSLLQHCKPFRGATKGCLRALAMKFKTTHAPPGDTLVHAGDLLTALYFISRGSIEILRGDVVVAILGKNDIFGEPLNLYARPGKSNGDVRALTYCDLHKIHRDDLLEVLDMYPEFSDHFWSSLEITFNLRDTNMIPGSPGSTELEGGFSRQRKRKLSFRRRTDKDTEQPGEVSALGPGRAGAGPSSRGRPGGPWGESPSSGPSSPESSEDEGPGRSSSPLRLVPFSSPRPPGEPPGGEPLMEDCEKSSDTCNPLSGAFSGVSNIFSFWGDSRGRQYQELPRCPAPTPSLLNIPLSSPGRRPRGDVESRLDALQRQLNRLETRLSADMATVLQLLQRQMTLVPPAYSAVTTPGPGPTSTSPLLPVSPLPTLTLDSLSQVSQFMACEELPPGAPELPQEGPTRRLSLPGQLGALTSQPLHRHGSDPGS
Procedure, shortened: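 In hERG-transduced U2OS cells, dye-loaded for 1 hr at room temperature in dark, test compounds incubated 10 min at 37 °C before thallium stimulation. AC50 values derived by Hill modelling of concentration-response.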
With `NC(=O)CS(=O)C(c1ccccc1)c1ccccc1` (stereo unspecified) the “activity change, negative = inhibition” value was 1.41% (inactive). In the case of `CC(C)(C)NCC(O)c1cc(Cl)c(N)c(C(F)(F)F)c1` (stereo unspecified), the “activity change, negative = inhibition” value is reported as -3.42% (inactive). `CN1C(=O)CCS(=O)(=O)C1c1ccc(Cl)cc1` (stereo unspecified) was tested, and the Potency was “inactive”. `CCC1(c2ccc(N)cc2)CCC(=O)NC1=O` (stereo unspecified) was tested, and the Potency was “inactive”. `O=C1CN=C(c2ccccc2)c2cc([N+](=O)[O-])ccc2N1` was tested, and the “activity change, negative = inhibition” value was -19.6% (inactive). For `C[C@@H]1O[C@@H]1P(=O)(O)O`, the “activity change, negative = inhibition” value was 18.1% (inactive). With `COc1cccc([C@@]2(O)CCCC[C@@H]2CN(C)C)c1` the “activity change, negative = inhibition” value was 10.3% (inactive). In the case of `CC(C)C[C@H](CN)CC(=O)O`, the “activity change, negative = inhibition” value is reported as -7.62% (inactive). With `Cc1nnc2n1-c1ccc(Cl)cc1C(c1ccccc1)=NC2` the “activity change, negative = inhibition” value was 12.7% (inactive). In the case of `CCCCCCC(=O)CCCCCC/C=C/C[C@@H](O)[C@H](O)[C@@](N)(CO)C(=O)O`, the “activity change, negative = inhibition” value is reported as -15.4% (inactive). For `CCCCC/C=C\C/C=C\C/C=C\C/C=C\CCCC(=O)NCC(=O)O`, the Potency was “inactive”. With `NNc1ccccc1` the “activity change, negative = inhibition” value was 3.85% (inactive). For `COc1ccc2c(c1)C13CCCC[C@@H]1C(C2)N(C)CC3` (stereo partly specified), the “activity change, negative = inhibition” value was -14.8% (inactive). With `COP(=S)(OC)Oc1ccc(S(=O)(=O)N(C)C)cc1` the “activity change, negative = inhibition” value was 5.52% (inactive). For `NC(=O)c1cc([N+](=O)[O-])cc([N+](=O)[O-])c1`, the “activity change, negative = inhibition” value was 1.15% (inactive). `COc1c2c(cc3c1OCO3)CCN(C)C2` was tested, and the “activity change, negative = inhibition” value was 6.16% [at 20.6 µM] (inactive). `CC(C)(C)NCC(O)c1ccccc1Cl` (stereo unspecified) was tested, and the Potency was “inactive”. With `C[C@@H](N)[C@@H](O)c1ccccc1` the “activity change, negative = inhibition” value was 2.11% [at 20.6 µM] (inactive). With `COC(=O)[C@@H](N)CCCN/C(N)=N/[N+](=O)[O-]` the “activity change, negative = inhibition” value was 20.7% (inactive). With `CN1CCC(O)(c2ccc(F)cc2)C(C(=O)c2ccc(F)cc2)C1` (stereo unspecified) the Potency was 14.1 µM (active). In the case of `O=c1[nH]oc2c1CCNC2`, the Potency is reported as “inactive”.
% is set by controls: 0 for no effect and ±100 for the full control effect; potency is the fitted concentration of half-maximal effect.
